Experimental data published in the supplement of paper PMC10849652.
Targets with a hit are over-represented here; the source holds about 7,900 in all. About 0.6% of all pairs of compound and target were hits.

Compound: C1=CC2=NC=CN=C2C=C1/C=C/3\C(=O)NC(=O)S3
Test: log2 fold change, soluble protein after heating vs DMSO (PISA); higher = thermal stabilisation; K562 cells, 10 uM, 30 min; active = over 0.2 and 3.5 SD of the protein, either way, in both replicates (recomputed)
Outline: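 Aliquots of K562 cells (2×10^6 cells/mL) treated with 10 μM compound for 30 min were heated for 3 min over 48°C-58°C. After pooling and extraction in PBS with 0.5% NP-40 at 4°C, soluble protein from a 21,000xg, 90 min spin was quantified by TMTpro 16plex LC-MS/MS with channel sums equalised. Thermal stability is expressed against control samples, from duplicates, as a log2 fold change.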

UniProt P27105, sequence (P27105 whole entry, looked up): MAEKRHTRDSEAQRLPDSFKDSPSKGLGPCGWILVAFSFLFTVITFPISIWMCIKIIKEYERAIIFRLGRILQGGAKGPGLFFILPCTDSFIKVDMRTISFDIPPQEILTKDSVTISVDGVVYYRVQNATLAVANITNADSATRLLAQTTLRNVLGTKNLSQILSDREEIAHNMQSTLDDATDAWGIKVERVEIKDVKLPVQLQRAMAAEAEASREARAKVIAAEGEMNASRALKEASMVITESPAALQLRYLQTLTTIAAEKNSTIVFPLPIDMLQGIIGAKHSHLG
UniProt Q658P3, sequence (Q658P3 whole entry, looked up): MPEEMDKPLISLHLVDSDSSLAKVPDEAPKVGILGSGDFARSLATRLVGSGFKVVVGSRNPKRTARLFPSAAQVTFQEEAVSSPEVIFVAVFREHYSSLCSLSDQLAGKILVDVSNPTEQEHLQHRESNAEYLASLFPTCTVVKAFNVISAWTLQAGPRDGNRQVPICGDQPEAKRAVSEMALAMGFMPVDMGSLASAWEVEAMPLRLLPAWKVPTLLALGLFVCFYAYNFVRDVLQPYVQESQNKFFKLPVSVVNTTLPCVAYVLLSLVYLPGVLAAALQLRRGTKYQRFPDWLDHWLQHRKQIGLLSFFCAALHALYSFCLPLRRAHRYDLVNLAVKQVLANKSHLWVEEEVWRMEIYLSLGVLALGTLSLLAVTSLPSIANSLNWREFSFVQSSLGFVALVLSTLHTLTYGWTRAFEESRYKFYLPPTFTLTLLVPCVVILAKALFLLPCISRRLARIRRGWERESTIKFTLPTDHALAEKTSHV
UniProt O95149, sequence (O95149 whole entry, looked up): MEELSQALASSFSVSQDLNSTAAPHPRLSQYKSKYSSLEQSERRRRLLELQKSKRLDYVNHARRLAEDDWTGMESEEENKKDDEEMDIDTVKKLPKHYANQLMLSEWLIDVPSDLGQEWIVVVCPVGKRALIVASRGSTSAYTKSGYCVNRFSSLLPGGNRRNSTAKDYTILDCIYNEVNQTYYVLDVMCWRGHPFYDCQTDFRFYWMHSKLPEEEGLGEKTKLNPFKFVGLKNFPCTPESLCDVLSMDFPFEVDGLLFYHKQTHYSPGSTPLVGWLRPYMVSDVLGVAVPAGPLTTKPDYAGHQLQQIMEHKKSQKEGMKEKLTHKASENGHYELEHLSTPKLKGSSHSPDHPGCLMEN
UniProt Q8WUH2, sequence (Q8WUH2 whole entry, looked up): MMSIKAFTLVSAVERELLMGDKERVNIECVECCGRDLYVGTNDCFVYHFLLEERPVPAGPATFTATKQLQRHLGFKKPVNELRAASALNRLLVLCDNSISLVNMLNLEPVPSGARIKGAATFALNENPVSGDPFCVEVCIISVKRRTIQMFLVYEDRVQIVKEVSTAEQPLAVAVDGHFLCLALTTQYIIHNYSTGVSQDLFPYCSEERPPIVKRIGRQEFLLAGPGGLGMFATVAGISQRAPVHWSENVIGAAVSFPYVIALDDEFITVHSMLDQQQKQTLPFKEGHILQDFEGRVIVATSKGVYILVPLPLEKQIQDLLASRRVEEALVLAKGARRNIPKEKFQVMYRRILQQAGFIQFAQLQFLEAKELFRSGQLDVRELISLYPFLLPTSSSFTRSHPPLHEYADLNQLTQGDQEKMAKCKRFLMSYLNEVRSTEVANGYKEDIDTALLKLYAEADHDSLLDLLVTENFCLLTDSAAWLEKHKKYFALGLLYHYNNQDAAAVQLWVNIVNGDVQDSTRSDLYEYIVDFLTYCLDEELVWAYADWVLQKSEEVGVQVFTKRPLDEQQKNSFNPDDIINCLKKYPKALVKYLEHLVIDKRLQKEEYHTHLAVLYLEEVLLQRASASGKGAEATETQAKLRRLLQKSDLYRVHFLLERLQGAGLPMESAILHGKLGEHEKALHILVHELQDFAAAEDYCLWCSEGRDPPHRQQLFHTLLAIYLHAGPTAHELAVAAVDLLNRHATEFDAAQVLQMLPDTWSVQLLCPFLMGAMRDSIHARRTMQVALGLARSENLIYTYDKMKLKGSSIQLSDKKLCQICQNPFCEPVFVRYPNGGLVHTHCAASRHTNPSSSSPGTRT
UniProt Q13043, sequence (Q13043 whole entry, looked up): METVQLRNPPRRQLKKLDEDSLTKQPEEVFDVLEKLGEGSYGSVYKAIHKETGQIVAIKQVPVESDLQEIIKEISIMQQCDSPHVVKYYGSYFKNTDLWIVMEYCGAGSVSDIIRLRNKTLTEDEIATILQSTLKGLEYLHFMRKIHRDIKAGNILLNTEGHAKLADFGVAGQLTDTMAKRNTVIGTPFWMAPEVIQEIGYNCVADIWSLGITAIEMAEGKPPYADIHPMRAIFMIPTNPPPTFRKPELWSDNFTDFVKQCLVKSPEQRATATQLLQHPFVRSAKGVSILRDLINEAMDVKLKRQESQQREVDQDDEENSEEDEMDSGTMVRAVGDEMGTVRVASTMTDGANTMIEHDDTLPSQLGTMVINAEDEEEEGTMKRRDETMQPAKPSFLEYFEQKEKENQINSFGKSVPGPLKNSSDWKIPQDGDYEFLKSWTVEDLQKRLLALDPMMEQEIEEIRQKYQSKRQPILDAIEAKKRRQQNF
UniProt P31641, sequence (P31641 whole entry, looked up): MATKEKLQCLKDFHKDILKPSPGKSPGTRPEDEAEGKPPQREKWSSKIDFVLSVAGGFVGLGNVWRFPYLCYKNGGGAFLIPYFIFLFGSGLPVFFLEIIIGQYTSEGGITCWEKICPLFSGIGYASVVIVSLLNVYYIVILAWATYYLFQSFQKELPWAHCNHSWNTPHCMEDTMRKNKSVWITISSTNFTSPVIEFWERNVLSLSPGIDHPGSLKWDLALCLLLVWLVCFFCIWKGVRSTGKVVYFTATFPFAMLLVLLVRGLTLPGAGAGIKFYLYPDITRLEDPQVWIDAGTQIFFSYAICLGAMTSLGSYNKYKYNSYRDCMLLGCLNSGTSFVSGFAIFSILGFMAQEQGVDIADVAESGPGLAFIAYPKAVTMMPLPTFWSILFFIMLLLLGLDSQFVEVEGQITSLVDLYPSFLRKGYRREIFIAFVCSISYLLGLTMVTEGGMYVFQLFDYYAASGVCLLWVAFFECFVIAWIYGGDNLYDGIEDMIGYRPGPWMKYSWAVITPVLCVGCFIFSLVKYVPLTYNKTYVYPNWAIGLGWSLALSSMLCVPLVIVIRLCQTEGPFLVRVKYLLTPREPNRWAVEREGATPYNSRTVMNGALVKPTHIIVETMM
UniProt P51692, sequence (P51692 whole entry, looked up): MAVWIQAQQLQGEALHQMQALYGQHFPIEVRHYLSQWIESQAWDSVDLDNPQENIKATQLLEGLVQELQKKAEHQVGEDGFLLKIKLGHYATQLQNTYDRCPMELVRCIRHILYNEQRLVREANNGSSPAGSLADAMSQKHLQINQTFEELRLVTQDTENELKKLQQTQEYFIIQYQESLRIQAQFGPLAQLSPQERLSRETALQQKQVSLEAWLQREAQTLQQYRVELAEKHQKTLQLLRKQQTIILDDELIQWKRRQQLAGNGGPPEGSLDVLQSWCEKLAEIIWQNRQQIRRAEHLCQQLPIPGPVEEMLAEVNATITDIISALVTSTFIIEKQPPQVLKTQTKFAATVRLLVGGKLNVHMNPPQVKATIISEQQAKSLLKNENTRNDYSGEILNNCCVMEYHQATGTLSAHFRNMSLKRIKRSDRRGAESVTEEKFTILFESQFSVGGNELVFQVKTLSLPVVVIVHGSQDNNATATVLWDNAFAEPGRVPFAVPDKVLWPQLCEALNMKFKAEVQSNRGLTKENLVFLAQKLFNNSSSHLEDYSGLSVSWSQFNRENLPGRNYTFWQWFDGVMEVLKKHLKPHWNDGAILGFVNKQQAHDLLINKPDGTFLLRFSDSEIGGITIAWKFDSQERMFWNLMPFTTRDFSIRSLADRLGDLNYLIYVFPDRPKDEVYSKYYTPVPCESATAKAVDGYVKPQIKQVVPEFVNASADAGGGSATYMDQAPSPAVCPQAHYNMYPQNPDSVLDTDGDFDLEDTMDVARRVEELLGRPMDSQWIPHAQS
UniProt Q8TCT7, sequence (Q8TCT7 whole entry, looked up): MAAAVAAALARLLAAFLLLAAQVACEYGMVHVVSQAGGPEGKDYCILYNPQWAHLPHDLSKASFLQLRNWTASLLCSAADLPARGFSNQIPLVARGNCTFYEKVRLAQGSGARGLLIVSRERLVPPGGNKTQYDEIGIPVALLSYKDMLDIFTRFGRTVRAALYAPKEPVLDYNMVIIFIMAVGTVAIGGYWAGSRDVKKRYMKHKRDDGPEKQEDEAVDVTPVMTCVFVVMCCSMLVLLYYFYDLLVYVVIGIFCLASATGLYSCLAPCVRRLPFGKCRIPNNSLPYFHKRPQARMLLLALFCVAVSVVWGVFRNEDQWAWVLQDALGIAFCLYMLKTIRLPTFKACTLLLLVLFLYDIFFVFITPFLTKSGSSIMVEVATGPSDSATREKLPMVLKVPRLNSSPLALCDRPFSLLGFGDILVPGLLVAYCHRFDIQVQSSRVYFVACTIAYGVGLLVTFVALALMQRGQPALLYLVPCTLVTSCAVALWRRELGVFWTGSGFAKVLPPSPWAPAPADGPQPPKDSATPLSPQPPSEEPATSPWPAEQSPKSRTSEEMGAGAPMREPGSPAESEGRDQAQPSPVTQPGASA
UniProt Q8WU79, sequence (Q8WU79 whole entry, looked up): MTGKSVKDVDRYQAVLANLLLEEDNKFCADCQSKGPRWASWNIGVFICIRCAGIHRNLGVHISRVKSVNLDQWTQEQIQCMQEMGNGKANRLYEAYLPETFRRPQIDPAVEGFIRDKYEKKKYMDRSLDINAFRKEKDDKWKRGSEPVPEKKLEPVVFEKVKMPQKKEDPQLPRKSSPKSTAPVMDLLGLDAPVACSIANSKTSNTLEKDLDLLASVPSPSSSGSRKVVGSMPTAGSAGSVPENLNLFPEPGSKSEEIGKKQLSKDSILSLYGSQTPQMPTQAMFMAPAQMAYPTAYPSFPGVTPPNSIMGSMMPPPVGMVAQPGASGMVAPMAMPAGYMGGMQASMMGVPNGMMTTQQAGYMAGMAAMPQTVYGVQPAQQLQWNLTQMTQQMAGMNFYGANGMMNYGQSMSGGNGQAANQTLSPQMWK

Target | log2 fold change
SPPL2B (UniProt Q8TCT7) | 0.048 (inactive)
STK4 (UniProt Q13043) | -0.02 (inactive)
SMG1 (UniProt Q96Q15) | 0 (inactive)
STK38L (UniProt Q9Y2H1) | 0.046 (inactive)
TGFBRAP1 (UniProt Q8WUH2) | 0.062 (inactive)
SLC9A6 isoform 2 (UniProt Q92581) | 0.029 (inactive)
SLC35A1 (UniProt P78382) | -0.017 (inactive)
TFR2 (UniProt Q9UP52) | 0.016 (inactive)
TERF2IP (UniProt Q9NYB0) | 0.049 (inactive)
SUGP1 (UniProt Q8IWZ8) | 0.005 (inactive)
SURF1 (UniProt Q15526) | 0.055 (inactive)
STARD7 (UniProt Q9NQZ5) | 0.009 (inactive)
STEAP3 isoform 2 (UniProt Q658P3) | 0.02 (inactive)
ST6GAL1 (UniProt P15907) | -0.009 (inactive)
SPIRE1 (UniProt Q08AE8) | -0.034 (inactive)
SLC27A1 (UniProt Q6PCB7) | 0 (inactive)
SPG21 (UniProt Q9NZD8) | 0.054 (inactive)
SRP72 (UniProt O76094) | 0.001 (inactive)
SLC38A7 (UniProt Q9NVC3) | 0.088 (inactive)

Target | log2 fold change
SLK isoform 2 (UniProt Q9H2G2) | 0.075 (inactive)
TIPRL (UniProt O75663) | 0.036 (inactive)
STX17 (UniProt P56962) | 0.016 (inactive)
STIM1 (UniProt Q13586) | -0.007 (inactive)
SLC30A10 (UniProt Q6XR72) | 0.008 (inactive)
STK25 (UniProt O00506) | 0.041 (inactive)
SNUPN (UniProt O95149) | 0.037 (inactive)
SLC7A6 (UniProt Q92536) | 0.034 (inactive)
SMAD9 (UniProt O15198) | -0.012 (inactive)
TJP2 isoform 7 (UniProt Q9UDY2) | -0.201 (inactive)
SLC30A7 (UniProt Q8NEW0) | 0.077 (inactive)
STOM (UniProt P27105) | 0.04 (inactive)
STAT5B (UniProt P51692) | -0.013 (inactive)
SPCS2 (UniProt Q15005) | 0.029 (inactive)
SMAP2 (UniProt Q8WU79) | 0.019 (inactive)
TIAL1 isoform 2 (UniProt Q01085) | 0.008 (inactive)
STAT6 (UniProt P42226) | -0.032 (inactive)
SLC6A6 (UniProt P31641) | 0.055 (inactive)
SRSF2 (UniProt Q01130) | -0.032 (inactive)
